# Reference: PMC11062922 (Nature Chemical Biology, 2023)
# Where two headings read alike, the source gives them in different places.
# Legend:
# [1] = system: MAP2K2; conditions: read-out: apparent Kd, n = 1
# [2] = system: MAP2K6; conditions: read-out: apparent Kd, n = 1
# [3] = compound concentrations:100 nM and 1000 nM (sheet 'Lestaurtinib' of Supplementary Table 1),run:Lestaurtinib_02606_R3,Plate:MR019
# [4] = compound concentrations:100 nM and 1000 nM (sheet 'Lestaurtinib' of Supplementary Table 1),run:Lestaurtinib_02624_R2,Plate:MR020
# [5] = compound concentrations:100 nM and 1000 nM (sheet 'Lestaurtinib' of Supplementary Table 1),run:Lestaurtinib_02624_R3,Plate:MR020
# [6] = compound concentrations:100 nM and 1000 nM (sheet 'Lestaurtinib' of Supplementary Table 1),run:Lestaurtinib_02724_R1,Plate:MR021
# [7] = compound concentrations:100 nM and 1000 nM (sheet 'Lestaurtinib' of Supplementary Table 1),run:Lestaurtinib_02724_R2,Plate:MR021
# [8] = compound concentrations:100 nM and 1000 nM (sheet 'Lestaurtinib' of Supplementary Table 1),run:Lestaurtinib_02741_R3,Plate:MR023
# [9] = compound concentrations:100 nM and 1000 nM (sheet 'Lestaurtinib' of Supplementary Table 1),run:Lestaurtinib_02748_R2,Plate:MR024
# [10] = compound concentrations:100 nM and 1000 nM (sheet 'Lestaurtinib' of Supplementary Table 1),run:Lestaurtinib_02752_R3,Plate:MR025
# [11] = compound concentrations:100 nM and 1000 nM (sheet 'Lestaurtinib' of Supplementary Table 1),run:Lestaurtinib_02765_R1,Plate:MR026
substance,measurement,setting,value
Lestaurtinib,potency estimated from few doses,"[1]; compound concentrations:100 nM and 1000 nM (sheet 'Lestaurtinib' of Supplementary Table 1),run:Lestaurtinib_02606_R1,Plate:MR019",0.691 µM
same,potency estimated from few doses,[1]; [3],1.15 µM
same,potency estimated from few doses,"[1]; compound concentrations:100 nM and 1000 nM (sheet 'Lestaurtinib' of Supplementary Table 1),run:Lestaurtinib_02624_R1,Plate:MR020",0.976 µM
same,potency estimated from few doses,[1]; [4],1.76 µM
same,potency estimated from few doses,[1]; [5],1.49 µM
same,potency estimated from few doses,[1]; [6],1.32 µM
same,potency estimated from few doses,[1]; [7],1.51 µM
same,potency estimated from few doses,[1]; [8],0.875 µM
same,potency estimated from few doses,[1]; [9],1.49 µM
same,potency estimated from few doses,"[1]; compound concentrations:100 nM and 1000 nM (sheet 'Lestaurtinib' of Supplementary Table 1),run:Lestaurtinib_02752_R1,Plate:MR025",0.842 µM
same,potency estimated from few doses,"[1]; compound concentrations:100 nM and 1000 nM (sheet 'Lestaurtinib' of Supplementary Table 1),run:Lestaurtinib_02752_R2,Plate:MR025",0.925 µM
same,potency estimated from few doses,[1]; [10],1.31 µM
same,potency estimated from few doses,[1]; [11],0.722 µM
same,potency estimated from few doses,"[1]; compound concentrations:100 nM and 1000 nM (sheet 'Lestaurtinib' of Supplementary Table 1),run:Lestaurtinib_02766_R2,Plate:MR027",0.959 µM
same,potency estimated from few doses,"[1]; compound concentrations:100 nM and 1000 nM (sheet 'Lestaurtinib' of Supplementary Table 1),run:Lestaurtinib_02766_R3,Plate:MR027",1.32 µM
same,potency estimated from few doses,"[1]; compound concentrations:100 nM and 1000 nM (sheet 'Lestaurtinib' of Supplementary Table 1),run:Lestaurtinib_02768_R1,Plate:MR028",1.59 µM
same,potency estimated from few doses,"[1]; compound concentrations:100 nM and 1000 nM (sheet 'Lestaurtinib' of Supplementary Table 1),run:Lestaurtinib_02795_R1,Plate:MR022",0.925 µM
same,potency estimated from few doses,"[1]; compound concentrations:100 nM and 1000 nM (sheet 'Lestaurtinib' of Supplementary Table 1),run:Lestaurtinib_02795_R2,Plate:MR022",0.722 µM
same,potency estimated from few doses,"[1]; compound concentrations:100 nM and 1000 nM (sheet 'Lestaurtinib' of Supplementary Table 1),run:Lestaurtinib_02802_R2,Plate:MR029",0.958 µM
same,potency estimated from few doses,"[1]; compound concentrations:100 nM and 1000 nM (sheet 'Lestaurtinib' of Supplementary Table 1),run:Lestaurtinib_02802_R3,Plate:MR029",1.49 µM
same,potency estimated from few doses,"[1]; compound concentrations:100 nM and 1000 nM (sheet 'Lestaurtinib' of Supplementary Table 1),run:Lestaurtinib_02896_R2,Plate:MR030",0.744 µM
same,potency estimated from few doses,"[1]; compound concentrations:100 nM and 1000 nM (sheet 'Lestaurtinib' of Supplementary Table 1),run:Lestaurtinib_02896_R3,Plate:MR030",0.804 µM
same,potency estimated from few doses,"[1]; compound concentrations:100 nM and 1000 nM (sheet 'Lestaurtinib' of Supplementary Table 1),run:Lestaurtinib_03172_R3,Plate:MR031",0.475 µM
same,potency estimated from few doses,"[1]; compound concentrations:100 nM and 1000 nM (sheet 'Lestaurtinib' of Supplementary Table 1),run:Lestaurtinib_03252_R2,Plate:MR032",0.79 µM
same,potency estimated from few doses,"[1]; compound concentrations:100 nM and 1000 nM (sheet 'Lestaurtinib' of Supplementary Table 1),run:Lestaurtinib_03260_R2,Plate:MR033",1.6 µM
same,potency estimated from few doses,"[2]; compound concentrations:100 nM and 1000 nM (sheet 'Lestaurtinib' of Supplementary Table 1),run:Lestaurtinib_02339_R2,Plate:MR001",0.162 µM
same,potency estimated from few doses,"[2]; compound concentrations:100 nM and 1000 nM (sheet 'Lestaurtinib' of Supplementary Table 1),run:Lestaurtinib_02339_R3,Plate:MR001",0.0969 µM
same,potency estimated from few doses,"[2]; compound concentrations:100 nM and 1000 nM (sheet 'Lestaurtinib' of Supplementary Table 1),run:Lestaurtinib_02364_R2,Plate:MR002",0.135 µM
same,potency estimated from few doses,"[2]; compound concentrations:100 nM and 1000 nM (sheet 'Lestaurtinib' of Supplementary Table 1),run:Lestaurtinib_02367_R1,Plate:MR003",0.158 µM
same,potency estimated from few doses,"[2]; compound concentrations:100 nM and 1000 nM (sheet 'Lestaurtinib' of Supplementary Table 1),run:Lestaurtinib_02367_R2,Plate:MR003",0.19 µM
same,potency estimated from few doses,"[2]; compound concentrations:100 nM and 1000 nM (sheet 'Lestaurtinib' of Supplementary Table 1),run:Lestaurtinib_02367_R3,Plate:MR003",0.165 µM
same,potency estimated from few doses,"[2]; compound concentrations:100 nM and 1000 nM (sheet 'Lestaurtinib' of Supplementary Table 1),run:Lestaurtinib_02381_R1,Plate:MR004",0.175 µM
same,potency estimated from few doses,"[2]; compound concentrations:100 nM and 1000 nM (sheet 'Lestaurtinib' of Supplementary Table 1),run:Lestaurtinib_02407_R2,Plate:MR005",0.137 µM
same,potency estimated from few doses,"[2]; compound concentrations:100 nM and 1000 nM (sheet 'Lestaurtinib' of Supplementary Table 1),run:Lestaurtinib_02422_R3,Plate:MR006",0.151 µM
same,potency estimated from few doses,"[2]; compound concentrations:100 nM and 1000 nM (sheet 'Lestaurtinib' of Supplementary Table 1),run:Lestaurtinib_02437_R1,Plate:MR007",0.184 µM
same,potency estimated from few doses,"[2]; compound concentrations:100 nM and 1000 nM (sheet 'Lestaurtinib' of Supplementary Table 1),run:Lestaurtinib_02437_R2,Plate:MR007",0.189 µM
same,potency estimated from few doses,"[2]; compound concentrations:100 nM and 1000 nM (sheet 'Lestaurtinib' of Supplementary Table 1),run:Lestaurtinib_02437_R3,Plate:MR007",0.0229 µM
same,potency estimated from few doses,"[2]; compound concentrations:100 nM and 1000 nM (sheet 'Lestaurtinib' of Supplementary Table 1),run:Lestaurtinib_02438_R3,Plate:MR008",0.132 µM
same,potency estimated from few doses,"[2]; compound concentrations:100 nM and 1000 nM (sheet 'Lestaurtinib' of Supplementary Table 1),run:Lestaurtinib_02443_R2,Plate:MR009",0.14 µM
same,potency estimated from few doses,"[2]; compound concentrations:100 nM and 1000 nM (sheet 'Lestaurtinib' of Supplementary Table 1),run:Lestaurtinib_02473_R1,Plate:MR010",0.176 µM
same,potency estimated from few doses,"[2]; compound concentrations:100 nM and 1000 nM (sheet 'Lestaurtinib' of Supplementary Table 1),run:Lestaurtinib_02473_R2,Plate:MR010",0.144 µM
same,potency estimated from few doses,"[2]; compound concentrations:100 nM and 1000 nM (sheet 'Lestaurtinib' of Supplementary Table 1),run:Lestaurtinib_02482_R1,Plate:MR011",0.212 µM
same,potency estimated from few doses,"[2]; compound concentrations:100 nM and 1000 nM (sheet 'Lestaurtinib' of Supplementary Table 1),run:Lestaurtinib_02482_R3,Plate:MR011",0.254 µM
same,potency estimated from few doses,"[2]; compound concentrations:100 nM and 1000 nM (sheet 'Lestaurtinib' of Supplementary Table 1),run:Lestaurtinib_02487_R1,Plate:MR012",0.142 µM
same,potency estimated from few doses,"[2]; compound concentrations:100 nM and 1000 nM (sheet 'Lestaurtinib' of Supplementary Table 1),run:Lestaurtinib_02487_R2,Plate:MR012",0.19 µM
same,potency estimated from few doses,"[2]; compound concentrations:100 nM and 1000 nM (sheet 'Lestaurtinib' of Supplementary Table 1),run:Lestaurtinib_02487_R3,Plate:MR012",0.157 µM
same,potency estimated from few doses,"[2]; compound concentrations:100 nM and 1000 nM (sheet 'Lestaurtinib' of Supplementary Table 1),run:Lestaurtinib_02496_R1,Plate:MR013",0.146 µM
same,potency estimated from few doses,"[2]; compound concentrations:100 nM and 1000 nM (sheet 'Lestaurtinib' of Supplementary Table 1),run:Lestaurtinib_02496_R2,Plate:MR013",0.132 µM
same,potency estimated from few doses,"[2]; compound concentrations:100 nM and 1000 nM (sheet 'Lestaurtinib' of Supplementary Table 1),run:Lestaurtinib_02566_R1,Plate:MR014",0.207 µM
same,potency estimated from few doses,"[2]; compound concentrations:100 nM and 1000 nM (sheet 'Lestaurtinib' of Supplementary Table 1),run:Lestaurtinib_02566_R2,Plate:MR014",0.121 µM
same,potency estimated from few doses,"[2]; compound concentrations:100 nM and 1000 nM (sheet 'Lestaurtinib' of Supplementary Table 1),run:Lestaurtinib_02572_R2,Plate:MR015",0.149 µM
same,potency estimated from few doses,"[2]; compound concentrations:100 nM and 1000 nM (sheet 'Lestaurtinib' of Supplementary Table 1),run:Lestaurtinib_02572_R3,Plate:MR015",0.193 µM
same,potency estimated from few doses,"[2]; compound concentrations:100 nM and 1000 nM (sheet 'Lestaurtinib' of Supplementary Table 1),run:Lestaurtinib_02577_R2,Plate:MR016",0.158 µM
same,potency estimated from few doses,"[2]; compound concentrations:100 nM and 1000 nM (sheet 'Lestaurtinib' of Supplementary Table 1),run:Lestaurtinib_02584_R3,Plate:MR017",0.243 µM
same,potency estimated from few doses,"[2]; compound concentrations:100 nM and 1000 nM (sheet 'Lestaurtinib' of Supplementary Table 1),run:Lestaurtinib_02601_R1,Plate:MR018",0.172 µM
same,potency estimated from few doses,"[2]; compound concentrations:100 nM and 1000 nM (sheet 'Lestaurtinib' of Supplementary Table 1),run:Lestaurtinib_02601_R3,Plate:MR018",0.321 µM
same,potency estimated from few doses,"[2]; compound concentrations:100 nM and 1000 nM (sheet 'Lestaurtinib' of Supplementary Table 1),run:Lestaurtinib_02606_R2,Plate:MR019",0.14 µM
same,potency estimated from few doses,[2]; [3],0.18 µM
same,potency estimated from few doses,[2]; [4],0.154 µM
same,potency estimated from few doses,[2]; [5],0.149 µM
same,potency estimated from few doses,[2]; [6],0.141 µM
same,potency estimated from few doses,[2]; [7],0.113 µM
same,potency estimated from few doses,"[2]; compound concentrations:100 nM and 1000 nM (sheet 'Lestaurtinib' of Supplementary Table 1),run:Lestaurtinib_02724_R3,Plate:MR021",0.151 µM
same,potency estimated from few doses,"[2]; compound concentrations:100 nM and 1000 nM (sheet 'Lestaurtinib' of Supplementary Table 1),run:Lestaurtinib_02741_R1,Plate:MR023",0.0926 µM
same,potency estimated from few doses,"[2]; compound concentrations:100 nM and 1000 nM (sheet 'Lestaurtinib' of Supplementary Table 1),run:Lestaurtinib_02741_R2,Plate:MR023",0.113 µM
same,potency estimated from few doses,[2]; [8],0.13 µM
same,potency estimated from few doses,[2]; [9],0.231 µM
same,potency estimated from few doses,"[2]; compound concentrations:100 nM and 1000 nM (sheet 'Lestaurtinib' of Supplementary Table 1),run:Lestaurtinib_02748_R3,Plate:MR024",0.19 µM
same,potency estimated from few doses,[2]; [10],0.175 µM
same,potency estimated from few doses,[2]; [11],0.218 µM
same,potency estimated from few doses,"[2]; compound concentrations:100 nM and 1000 nM (sheet 'Lestaurtinib' of Supplementary Table 1),run:Lestaurtinib_02765_R2,Plate:MR026",0.2 µM
same,potency estimated from few doses,"[2]; compound concentrations:100 nM and 1000 nM (sheet 'Lestaurtinib' of Supplementary Table 1),run:Lestaurtinib_02765_R3,Plate:MR026",0.115 µM
